Laboratory results: ChEMBL document CHEMBL2218924, “A broad activity screen in support of a chemogenomic map for kinase signalling research and drug discovery” (Biochem J, 2013)

Columns and labels:
[1] = target: Protein kinase C eta type (Homo sapiens) (UniProt P24723); details: at 1 µM
[2] = target: Protein kinase C eta type (Homo sapiens) (UniProt P24723); details: at 10 µM
[3] = target: Protein kinase C theta type (Homo sapiens) (UniProt Q04759); details: at 1 µM
[4] = target: Protein kinase C theta type (Homo sapiens) (UniProt Q04759); details: at 10 µM
[5] = target: T1, Protein kinase C iota type (Homo sapiens) (UniProt P41743); details: at 1 µM
T1 sequence (whole entry): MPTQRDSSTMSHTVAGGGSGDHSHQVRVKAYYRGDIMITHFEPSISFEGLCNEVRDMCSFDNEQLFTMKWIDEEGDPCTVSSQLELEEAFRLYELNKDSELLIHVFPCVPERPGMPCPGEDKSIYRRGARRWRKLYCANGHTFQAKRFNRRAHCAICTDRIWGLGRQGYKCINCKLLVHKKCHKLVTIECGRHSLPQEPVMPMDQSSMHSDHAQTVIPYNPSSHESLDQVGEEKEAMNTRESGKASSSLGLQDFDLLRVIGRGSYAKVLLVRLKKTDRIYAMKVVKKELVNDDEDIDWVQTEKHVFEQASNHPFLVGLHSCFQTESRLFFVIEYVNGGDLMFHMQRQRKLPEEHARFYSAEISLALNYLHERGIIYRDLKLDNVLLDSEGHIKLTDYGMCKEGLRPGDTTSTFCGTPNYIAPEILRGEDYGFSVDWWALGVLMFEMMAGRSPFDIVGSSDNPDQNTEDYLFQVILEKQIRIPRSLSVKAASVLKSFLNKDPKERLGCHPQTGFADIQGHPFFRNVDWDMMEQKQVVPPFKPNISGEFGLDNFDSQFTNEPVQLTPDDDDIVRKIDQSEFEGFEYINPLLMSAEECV

[6] = target: T1, Protein kinase C iota type (Homo sapiens); details: at 10 µM
[7] = target: T2, Serine/threonine-protein kinase D1 (Homo sapiens) (UniProt Q15139); details: at 1 µM
T2 sequence (whole entry): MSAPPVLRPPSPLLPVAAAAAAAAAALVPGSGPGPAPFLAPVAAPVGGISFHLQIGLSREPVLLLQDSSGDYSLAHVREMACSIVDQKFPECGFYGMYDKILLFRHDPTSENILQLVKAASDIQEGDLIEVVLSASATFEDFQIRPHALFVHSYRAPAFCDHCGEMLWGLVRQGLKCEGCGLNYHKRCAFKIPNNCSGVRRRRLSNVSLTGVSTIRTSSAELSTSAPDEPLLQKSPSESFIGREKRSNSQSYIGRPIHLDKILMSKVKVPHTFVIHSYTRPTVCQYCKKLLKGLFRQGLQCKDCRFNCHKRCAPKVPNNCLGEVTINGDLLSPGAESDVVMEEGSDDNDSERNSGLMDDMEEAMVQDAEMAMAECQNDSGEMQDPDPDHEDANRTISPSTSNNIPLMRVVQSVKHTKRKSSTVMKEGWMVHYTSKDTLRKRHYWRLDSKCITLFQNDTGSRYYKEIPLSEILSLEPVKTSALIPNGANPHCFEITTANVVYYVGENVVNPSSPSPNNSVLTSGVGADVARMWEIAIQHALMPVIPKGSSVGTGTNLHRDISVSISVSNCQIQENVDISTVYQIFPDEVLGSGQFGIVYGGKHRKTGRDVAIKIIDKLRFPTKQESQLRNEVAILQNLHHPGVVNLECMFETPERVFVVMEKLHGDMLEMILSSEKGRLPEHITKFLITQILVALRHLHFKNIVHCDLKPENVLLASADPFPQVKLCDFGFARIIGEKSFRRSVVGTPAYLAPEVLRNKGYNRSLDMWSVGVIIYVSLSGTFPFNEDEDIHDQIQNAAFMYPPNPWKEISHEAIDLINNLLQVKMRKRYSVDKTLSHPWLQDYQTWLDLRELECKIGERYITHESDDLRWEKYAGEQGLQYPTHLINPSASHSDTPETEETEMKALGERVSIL

[8] = target: T2, Serine/threonine-protein kinase D1 (Homo sapiens); details: at 10 µM
[9] = target: T3, Serine/threonine-protein kinase D2 (Homo sapiens) (UniProt Q9BZL6); details: at 1 µM
T3 sequence (whole entry): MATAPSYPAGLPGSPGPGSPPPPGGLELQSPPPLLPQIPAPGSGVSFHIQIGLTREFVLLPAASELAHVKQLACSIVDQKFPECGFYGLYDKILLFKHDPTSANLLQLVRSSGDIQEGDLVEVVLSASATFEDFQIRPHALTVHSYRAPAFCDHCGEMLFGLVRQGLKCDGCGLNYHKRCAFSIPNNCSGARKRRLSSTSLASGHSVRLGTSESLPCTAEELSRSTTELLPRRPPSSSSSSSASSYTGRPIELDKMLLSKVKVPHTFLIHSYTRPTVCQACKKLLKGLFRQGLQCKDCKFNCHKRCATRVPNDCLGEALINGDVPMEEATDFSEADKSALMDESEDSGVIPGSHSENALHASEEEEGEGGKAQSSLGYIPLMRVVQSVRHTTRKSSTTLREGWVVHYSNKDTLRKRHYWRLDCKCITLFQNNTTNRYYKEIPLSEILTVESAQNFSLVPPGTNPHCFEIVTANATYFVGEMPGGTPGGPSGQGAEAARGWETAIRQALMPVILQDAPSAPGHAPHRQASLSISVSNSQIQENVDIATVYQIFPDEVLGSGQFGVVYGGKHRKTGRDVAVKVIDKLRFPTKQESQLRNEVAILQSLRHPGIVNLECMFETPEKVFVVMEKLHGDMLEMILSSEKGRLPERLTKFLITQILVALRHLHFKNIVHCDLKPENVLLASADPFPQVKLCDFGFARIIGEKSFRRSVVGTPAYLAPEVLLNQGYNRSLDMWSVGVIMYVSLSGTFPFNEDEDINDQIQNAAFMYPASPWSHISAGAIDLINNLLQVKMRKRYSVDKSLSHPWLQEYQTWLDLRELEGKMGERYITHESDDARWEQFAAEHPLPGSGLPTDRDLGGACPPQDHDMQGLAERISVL

[10] = target: T3, Serine/threonine-protein kinase D2 (Homo sapiens); details: at 10 µM
[11] = target: T4, cGMP-dependent protein kinase 1 (Homo sapiens) (UniProt Q13976); details: at 1 µM
T4 sequence (whole entry): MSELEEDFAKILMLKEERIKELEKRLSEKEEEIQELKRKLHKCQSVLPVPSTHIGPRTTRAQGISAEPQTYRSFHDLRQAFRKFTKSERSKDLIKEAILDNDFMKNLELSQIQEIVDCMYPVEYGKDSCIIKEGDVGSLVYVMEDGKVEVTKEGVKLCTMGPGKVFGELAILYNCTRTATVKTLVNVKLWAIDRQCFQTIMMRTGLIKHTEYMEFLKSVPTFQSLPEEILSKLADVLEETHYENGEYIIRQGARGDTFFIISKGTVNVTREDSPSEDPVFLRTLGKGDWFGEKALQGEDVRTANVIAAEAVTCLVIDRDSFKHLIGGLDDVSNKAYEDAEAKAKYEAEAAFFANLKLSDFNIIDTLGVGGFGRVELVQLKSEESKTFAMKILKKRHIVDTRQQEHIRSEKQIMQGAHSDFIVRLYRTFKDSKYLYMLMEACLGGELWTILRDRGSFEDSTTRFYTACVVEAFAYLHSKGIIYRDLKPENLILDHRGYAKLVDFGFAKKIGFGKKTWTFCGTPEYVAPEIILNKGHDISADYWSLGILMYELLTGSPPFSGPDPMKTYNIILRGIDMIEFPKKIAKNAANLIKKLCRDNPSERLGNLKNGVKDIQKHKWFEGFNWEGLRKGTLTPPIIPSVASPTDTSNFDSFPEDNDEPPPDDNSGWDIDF

[12] = target: T4, cGMP-dependent protein kinase 1 (Homo sapiens); details: at 10 µM
[13] = target: T4, cGMP-dependent protein kinase 1 (Homo sapiens); details: at 1 µM; remark: listed apart in the source
[14] = target: T4, cGMP-dependent protein kinase 1 (Homo sapiens); details: at 10 µM; remark: listed apart in the source
[15] = target: T5, MAP kinase-activated protein kinase 5 (Homo sapiens) (UniProt Q8IW41); details: at 1 µM
T5 sequence (whole entry): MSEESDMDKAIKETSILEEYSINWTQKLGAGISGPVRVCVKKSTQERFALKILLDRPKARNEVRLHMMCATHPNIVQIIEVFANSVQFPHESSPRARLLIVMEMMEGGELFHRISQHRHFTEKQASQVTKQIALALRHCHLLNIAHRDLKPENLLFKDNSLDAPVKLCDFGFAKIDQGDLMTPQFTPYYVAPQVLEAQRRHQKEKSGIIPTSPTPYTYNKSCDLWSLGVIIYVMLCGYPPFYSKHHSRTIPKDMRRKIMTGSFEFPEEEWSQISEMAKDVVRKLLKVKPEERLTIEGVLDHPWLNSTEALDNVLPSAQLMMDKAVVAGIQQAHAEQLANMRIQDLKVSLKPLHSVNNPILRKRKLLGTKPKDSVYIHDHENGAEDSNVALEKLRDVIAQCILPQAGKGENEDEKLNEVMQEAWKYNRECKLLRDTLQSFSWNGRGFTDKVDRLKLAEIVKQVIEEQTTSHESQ

[16] = target: T5, MAP kinase-activated protein kinase 5 (Homo sapiens); details: at 10 µM
[17] = target: Serine/threonine-protein kinase N2 (Homo sapiens) (UniProt Q16513); details: at 1 µM
Serine/threonine-protein kinase N2 (Homo sapiens), sequence (Q16513 whole entry, looked up): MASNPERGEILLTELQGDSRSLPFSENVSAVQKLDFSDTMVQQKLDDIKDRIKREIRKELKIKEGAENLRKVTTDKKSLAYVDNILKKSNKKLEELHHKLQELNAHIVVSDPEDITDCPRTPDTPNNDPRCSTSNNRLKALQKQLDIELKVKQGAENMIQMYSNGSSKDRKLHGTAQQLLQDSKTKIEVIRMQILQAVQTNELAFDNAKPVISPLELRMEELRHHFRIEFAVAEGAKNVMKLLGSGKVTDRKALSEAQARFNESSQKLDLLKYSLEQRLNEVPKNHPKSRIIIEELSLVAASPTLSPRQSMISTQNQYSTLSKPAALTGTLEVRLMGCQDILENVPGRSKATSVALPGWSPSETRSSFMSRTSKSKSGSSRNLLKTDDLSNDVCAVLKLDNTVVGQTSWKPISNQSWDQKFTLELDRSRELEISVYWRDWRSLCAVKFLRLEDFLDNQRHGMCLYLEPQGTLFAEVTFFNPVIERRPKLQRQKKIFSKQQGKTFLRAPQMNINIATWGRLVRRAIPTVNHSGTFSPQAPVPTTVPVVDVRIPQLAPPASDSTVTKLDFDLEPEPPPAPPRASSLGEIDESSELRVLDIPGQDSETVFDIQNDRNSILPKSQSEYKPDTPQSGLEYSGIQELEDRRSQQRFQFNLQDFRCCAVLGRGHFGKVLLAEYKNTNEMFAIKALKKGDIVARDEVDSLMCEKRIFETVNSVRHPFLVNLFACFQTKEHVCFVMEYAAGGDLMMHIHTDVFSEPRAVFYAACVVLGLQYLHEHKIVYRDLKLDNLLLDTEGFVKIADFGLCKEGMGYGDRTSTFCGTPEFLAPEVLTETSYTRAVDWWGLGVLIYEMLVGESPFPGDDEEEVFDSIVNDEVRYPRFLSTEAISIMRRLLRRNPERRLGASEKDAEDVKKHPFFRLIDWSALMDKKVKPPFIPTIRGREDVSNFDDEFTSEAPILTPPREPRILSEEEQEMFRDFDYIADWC

[18] = target: Serine/threonine-protein kinase N2 (Homo sapiens) (UniProt Q16513); details: at 10 µM
[19] = target: Tyrosine-protein kinase FRK (Homo sapiens) (UniProt P42685); details: at 1 µM
Tyrosine-protein kinase FRK (Homo sapiens), sequence (P42685 whole entry): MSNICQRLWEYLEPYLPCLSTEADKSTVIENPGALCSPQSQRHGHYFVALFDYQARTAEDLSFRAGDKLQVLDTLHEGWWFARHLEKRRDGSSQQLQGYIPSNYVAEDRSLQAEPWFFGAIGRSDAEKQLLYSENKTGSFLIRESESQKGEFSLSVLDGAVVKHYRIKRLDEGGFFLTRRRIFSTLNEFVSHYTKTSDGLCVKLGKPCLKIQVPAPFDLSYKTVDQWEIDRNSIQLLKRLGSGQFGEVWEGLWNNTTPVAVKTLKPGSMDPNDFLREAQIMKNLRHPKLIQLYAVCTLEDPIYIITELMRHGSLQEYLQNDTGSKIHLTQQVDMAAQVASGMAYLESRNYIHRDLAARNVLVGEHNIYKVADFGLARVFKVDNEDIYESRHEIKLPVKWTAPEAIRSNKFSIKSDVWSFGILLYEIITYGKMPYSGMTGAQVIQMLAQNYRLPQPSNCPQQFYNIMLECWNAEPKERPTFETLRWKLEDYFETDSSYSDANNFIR

[20] = target: Tyrosine-protein kinase FRK (Homo sapiens) (UniProt P42685); details: at 10 µM

Protein kinase C eta type (Homo sapiens), sequence (P24723 whole entry): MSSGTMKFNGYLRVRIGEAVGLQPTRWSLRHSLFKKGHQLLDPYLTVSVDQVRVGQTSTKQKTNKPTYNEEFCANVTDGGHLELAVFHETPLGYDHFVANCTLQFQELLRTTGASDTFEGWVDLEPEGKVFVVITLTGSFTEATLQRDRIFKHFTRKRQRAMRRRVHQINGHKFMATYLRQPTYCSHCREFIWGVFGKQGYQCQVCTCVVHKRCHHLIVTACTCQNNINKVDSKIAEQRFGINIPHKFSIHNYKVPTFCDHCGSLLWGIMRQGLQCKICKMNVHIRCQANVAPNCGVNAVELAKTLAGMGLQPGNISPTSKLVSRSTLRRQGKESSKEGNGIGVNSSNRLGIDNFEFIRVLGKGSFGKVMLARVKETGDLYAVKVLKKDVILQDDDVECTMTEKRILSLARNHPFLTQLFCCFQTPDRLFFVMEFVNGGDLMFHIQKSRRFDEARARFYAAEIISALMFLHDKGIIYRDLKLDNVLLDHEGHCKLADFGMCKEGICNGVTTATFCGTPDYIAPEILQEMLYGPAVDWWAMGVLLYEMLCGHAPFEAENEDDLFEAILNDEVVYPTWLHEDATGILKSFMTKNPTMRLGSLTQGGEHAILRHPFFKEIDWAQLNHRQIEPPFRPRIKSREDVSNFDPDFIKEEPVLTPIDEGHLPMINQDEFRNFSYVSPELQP
Protein kinase C theta type (Homo sapiens), sequence (Q04759 whole entry, looked up): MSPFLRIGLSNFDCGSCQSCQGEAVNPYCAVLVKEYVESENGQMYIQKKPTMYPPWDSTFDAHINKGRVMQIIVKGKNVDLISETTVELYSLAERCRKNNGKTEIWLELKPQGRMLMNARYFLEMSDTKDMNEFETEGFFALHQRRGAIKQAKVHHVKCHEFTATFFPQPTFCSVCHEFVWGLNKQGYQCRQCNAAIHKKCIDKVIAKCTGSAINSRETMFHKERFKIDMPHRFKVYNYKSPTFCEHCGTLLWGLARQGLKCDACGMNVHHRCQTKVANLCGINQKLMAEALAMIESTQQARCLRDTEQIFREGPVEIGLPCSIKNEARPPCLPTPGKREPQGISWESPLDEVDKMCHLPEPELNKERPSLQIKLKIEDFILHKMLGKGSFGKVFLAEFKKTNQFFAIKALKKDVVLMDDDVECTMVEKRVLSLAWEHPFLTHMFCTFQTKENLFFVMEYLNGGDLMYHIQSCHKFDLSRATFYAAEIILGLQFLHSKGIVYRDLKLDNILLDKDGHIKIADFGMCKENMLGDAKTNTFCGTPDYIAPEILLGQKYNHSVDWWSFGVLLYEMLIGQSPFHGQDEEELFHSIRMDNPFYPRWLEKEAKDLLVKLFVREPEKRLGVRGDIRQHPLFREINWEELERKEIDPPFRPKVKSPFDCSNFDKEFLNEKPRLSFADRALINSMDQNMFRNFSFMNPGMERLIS

| Structure (SMILES) | residual activity [1] [%] | residual activity [2] [%] | residual activity [3] [%] | residual activity [4] [%] | residual activity [5] | residual activity [6] [%] | residual activity [7] [%] | residual activity [8] [%] | residual activity [9] [%] | residual activity [10] [%] | residual activity [11] [%] | residual activity [12] [%] | residual activity [13] [%] | residual activity [14] [%] | residual activity [15] [%] | residual activity [16] [%] | residual activity [17] [%] | residual activity [18] [%] | residual activity [19] [%] | residual activity [20] [%] |
| --- | --- | --- | --- | --- | --- | --- | --- | --- | --- | --- | --- | --- | --- | --- | --- | --- | --- | --- | --- | --- |
| CC#CC(=O)Nc1cc2c(Nc3ccc(F)c(Cl)c3)ncnc2cn1 | 90 | 84 | 96 | 96 | 87% (inactive) | 106 | 89 | 84 | 105 | 114 | 103 | 102 | 86 | 92 | 84 | 77 | 94 | 98 | 97 | 92 |
| COc1ccc(S(=O)(=O)N(CCO)c2ccccc2CN(C)C/C=C/c2ccc(Cl)cc2)cc1 | 78 | 89 | 89 | 93 | 117% (inactive) | 110 | 83 | 77 | 102 | 99 | 101 | 99 | 103 | 86 | 98 | 53 | 95 | 69 | 100 | 125 |
| CC[n+]1c(/C=C/N(C)c2ccccc2)n(-c2ccccc2)c2ccc(-c3nc4ccccc4s3)cc21 | 119 | 88 | 96 | 84 | 93% (inactive) | 88 | 92 | 90 | 95 | 114 | 105 | 80 | 87 | 60 | 104 | 133 | 94 | 77 | 108 | 123 |
| c1ccc(-c2n[nH]cc2-c2ccnc3ccccc23)nc1 | 92 | 77 | 97 | 86 | 81% (inactive) | 91 | 65 | 22 | 101 | 66 |  |  |  |  | 73 | 90 | 89 | 103 | 84 | 25 |
| Nc1cccc(-c2cc3c(Oc4cccc(O)c4)ncnc3[nH]2)c1 | 83 | 64 | 88 | 57 |  | 99 | 80 | 51 | 99 | 54 |  |  |  | 91 | 100 | 71 | 98 | 67 | 1 | 0 |
| COc1cc2ncnc(Nc3ccc(NC(=O)c4ccccc4)cc3)c2cc1OC | 137 | 95 |  | 101 | 101% (inactive) | 66 |  | 88 | 100 | 106 | 105 | 99 | 90 |  | 105 | 76 |  |  | 109 | 76 |
| Oc1ccc(-c2nc(-c3ccc(F)cc3)c(-c3ccncc3)[nH]2)cc1 | 100 | 70 | 101 | 75 | 109% (inactive) | 105 | 94 | 36 | 102 | 81 | 108 | 66 | 108 | 78 | 110 | 80 | 107 | 47 | 65 | 12 |
